Assay results: PubChem BioAssay
Activity calls are given as the source filed them. Unless noted, how the calls were made is not given here.

What was measured:
[1] = anti-His antibody binders, primary screen, artefact control for SMM control protein annotation, biochemical, small-molecule microarray, 635 nm fluorescence (AID 1128); conditions: anti-His Alexa647 antibody binding, higher = more signal;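 further: score merges feature fluorescence with signal-to-noise for each printed compound spot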
[2] = system: Human papillomavirus type 1a E7 protein (residues 1-88); assay: HPV1a E7 small-molecule binders, primary screen, biochemical, small-molecule microarray, residues 1-88, 635 nm (AID 1129); conditions: small-molecule microarray binding, fluorescence 635 nm; higher = more signal
[3] = target: Focal adhesion kinase 1 (Homo sapiens) (UniProt Q05397); assay: small-molecule microarray binders of FAK, primary screen, biochemical, 635/667 nm fluorescence, BSA, DTT (AID 1130); conditions: PTK2 binding, 635 nm fluorescence, higher = more signal;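 further: composite of spot emission at 667 nm and signal to noise over triplicate slides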
Sequence of Focal adhesion kinase 1 (Homo sapiens) (Q05397 whole entry, looked up): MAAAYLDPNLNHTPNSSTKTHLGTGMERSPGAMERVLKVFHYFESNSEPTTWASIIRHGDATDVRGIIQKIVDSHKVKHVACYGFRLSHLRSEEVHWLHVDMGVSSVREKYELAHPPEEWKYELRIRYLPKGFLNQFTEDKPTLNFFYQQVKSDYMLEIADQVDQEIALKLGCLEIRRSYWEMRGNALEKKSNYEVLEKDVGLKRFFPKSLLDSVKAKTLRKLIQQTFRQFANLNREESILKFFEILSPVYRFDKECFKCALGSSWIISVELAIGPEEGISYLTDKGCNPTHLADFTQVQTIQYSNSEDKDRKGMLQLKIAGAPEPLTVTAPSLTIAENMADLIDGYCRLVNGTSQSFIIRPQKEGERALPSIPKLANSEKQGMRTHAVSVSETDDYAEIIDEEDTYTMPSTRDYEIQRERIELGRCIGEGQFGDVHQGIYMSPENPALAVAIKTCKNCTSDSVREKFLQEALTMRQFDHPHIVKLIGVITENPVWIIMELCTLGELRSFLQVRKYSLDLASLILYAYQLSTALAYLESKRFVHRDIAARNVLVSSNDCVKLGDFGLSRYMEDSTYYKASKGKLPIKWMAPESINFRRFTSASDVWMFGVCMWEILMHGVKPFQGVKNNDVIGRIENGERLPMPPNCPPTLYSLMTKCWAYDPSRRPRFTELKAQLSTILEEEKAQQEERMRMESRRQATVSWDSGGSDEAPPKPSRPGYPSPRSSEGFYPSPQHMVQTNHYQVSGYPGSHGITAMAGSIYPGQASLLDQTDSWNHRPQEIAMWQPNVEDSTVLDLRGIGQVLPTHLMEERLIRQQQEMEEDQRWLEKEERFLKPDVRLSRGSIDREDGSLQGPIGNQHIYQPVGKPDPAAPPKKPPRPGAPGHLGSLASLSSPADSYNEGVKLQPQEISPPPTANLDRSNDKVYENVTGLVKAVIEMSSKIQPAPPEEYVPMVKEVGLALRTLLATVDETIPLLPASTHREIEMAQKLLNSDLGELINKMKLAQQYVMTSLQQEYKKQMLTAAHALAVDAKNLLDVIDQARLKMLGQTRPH

[4] = system: Fibrinogen (Alexa647-labelled); assay: fibrinogen binders on compound microarrays, profiling panel, artefact control for SMM control-protein annotation, biochemical, small-molecule microarray, 635/667 nm fluorescence (AID 1131); conditions: fibrinogen-A647 binding fluorescence, higher = more signal;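 further: z-score merges 667 nm fluorescence with per-spot signal-to-noise over triplicate slides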
[5] = target: Follistatin (Homo sapiens) (UniProt P19883); assay: follistatin binders on small-molecule microarrays, primary screen, biochemical, small-molecule microarray, 635/667 nm fluorescence (AID 1132); conditions: FST binding, 635 nm fluorescence, higher = more signal
Sequence of Follistatin (Homo sapiens) (P19883 whole entry, looked up): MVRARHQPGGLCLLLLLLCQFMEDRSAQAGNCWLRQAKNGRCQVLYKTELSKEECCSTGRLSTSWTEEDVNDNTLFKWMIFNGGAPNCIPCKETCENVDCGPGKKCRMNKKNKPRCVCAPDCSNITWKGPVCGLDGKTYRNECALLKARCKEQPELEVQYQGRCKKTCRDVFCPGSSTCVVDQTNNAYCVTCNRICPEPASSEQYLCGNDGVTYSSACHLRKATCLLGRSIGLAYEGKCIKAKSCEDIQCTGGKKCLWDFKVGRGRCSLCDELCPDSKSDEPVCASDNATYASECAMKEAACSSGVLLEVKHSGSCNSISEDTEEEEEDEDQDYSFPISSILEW

[6] = target: Fibroblast growth factor 2 (Homo sapiens) (UniProt P09038); assay: FGF2 binders on small-molecule microarrays, primary screen, biochemical, small-molecule microarray, 635/667 nm fluorescence (AID 1133); conditions: small-molecule microarray binding, FGF2, fluorescence 635/667; higher = more signal
Sequence of Fibroblast growth factor 2 (Homo sapiens) (P09038 whole entry, looked up): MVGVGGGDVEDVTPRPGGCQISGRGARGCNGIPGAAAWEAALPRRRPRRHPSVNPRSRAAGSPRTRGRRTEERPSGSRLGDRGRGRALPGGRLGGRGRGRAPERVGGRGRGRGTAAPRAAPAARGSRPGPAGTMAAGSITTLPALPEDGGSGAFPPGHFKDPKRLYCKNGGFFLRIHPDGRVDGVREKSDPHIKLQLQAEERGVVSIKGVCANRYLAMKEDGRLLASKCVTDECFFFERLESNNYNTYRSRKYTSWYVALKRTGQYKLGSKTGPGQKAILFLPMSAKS

[7] = mitochondrial membrane potential change in A549 cells, profiling panel, cell-based, JC-1 fluorescence, basal, 24 h, 100 nL (AID 1138); conditions: higher = more signal;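 further: A549 lung adenocarcinoma cells under basal conditions with no added stimulus; test concentration not given here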
Lefty1 = Lefty1 binders on small-molecule microarrays, primary screen, biochemical, small-molecule microarray, 635/667 nm fluorescence (AID 1139); conditions: small-molecule microarray binding, fluorescence 635/667; higher = more signal
[8] = system: wheat germ agglutinin (Triticum aestivum), Alexa647-labelled; assay: wheat germ agglutinin binders on compound microarrays, profiling panel, artefact control for SMM control-protein annotation, biochemical, small-molecule microarray, 635/667 nm fluorescence (AID 1140); conditions: WGA-A647 binding, 635 nm fluorescence, higher = more signal;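 further: score merges 667 nm feature emission with signal to noise over triplicate slides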
[9] = target: Luciferin 4-monooxygenase (Photinus pyralis) (UniProt P08659); assay: firefly luciferase enzyme inhibitors, primary screen, biochemical, luminescence, purified enzyme, 2006 set (AID 1141); conditions: SteadyGlo luminescence, 30 min, higher = more signal, called active from +8 up or from −8 down;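 further: cell-free assay with purified firefly luciferase at 100 ng per well in PBS; test concentration not given here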
Sequence of Luciferin 4-monooxygenase (Photinus pyralis) (P08659 whole entry, looked up): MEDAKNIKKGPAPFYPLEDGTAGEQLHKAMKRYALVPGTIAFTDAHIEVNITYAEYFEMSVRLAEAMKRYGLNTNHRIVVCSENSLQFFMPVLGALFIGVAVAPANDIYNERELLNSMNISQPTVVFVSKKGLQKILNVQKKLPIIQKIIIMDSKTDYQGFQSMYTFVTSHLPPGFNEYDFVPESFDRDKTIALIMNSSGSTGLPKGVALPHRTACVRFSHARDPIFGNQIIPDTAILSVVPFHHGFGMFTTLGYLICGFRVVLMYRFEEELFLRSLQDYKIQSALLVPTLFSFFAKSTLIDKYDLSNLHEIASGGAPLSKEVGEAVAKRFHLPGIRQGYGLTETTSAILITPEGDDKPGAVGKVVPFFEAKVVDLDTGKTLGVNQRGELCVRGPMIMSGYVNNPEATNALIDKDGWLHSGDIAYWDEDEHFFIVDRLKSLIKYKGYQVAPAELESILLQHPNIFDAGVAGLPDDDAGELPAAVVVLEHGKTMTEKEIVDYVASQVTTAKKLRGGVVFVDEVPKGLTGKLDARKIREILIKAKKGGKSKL

[10] = system: Wnt5a (protein binding on small-molecule microarray); assay: Wnt5a binders on small-molecule microarray, primary screen, biophysical, 635/667 nm fluorescence (AID 1142); conditions: 635 nm fluorescence, higher = more signal;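 further: fluorescence read at 667 nm with signal to noise per printed feature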
[11] = cell viability in Huh7 cells, primary screen, cytotoxicity control for HCV replication inhibitor project, CellTiter-Glo luminescence, basal, 48 h (AID 1143); conditions: Huh7 HCV replicon, higher = more signal, called active from +8 up or from −8 down;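 further: Huh7 hepatoma cells carrying a hepatitis C replication reporter with no stimulus; test concentration not given here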
[12] = P. aeruginosa biofilm formation inhibitors, primary screen, PAO1 strain, BacTiter-Glo luminescence, LB-PBS (AID 1144); conditions: 12 h, higher = more signal
[13] = CREB reporter modulators without forskolin, primary screen, cell-based, PC12, CRE-LacZ reporter, unstimulated (AID 1145); conditions: no forskolin, luminescence, 4.5 h, higher = more signal, called active from +8 up or from −8 down
[14] = CREB reporter modulators under forskolin, primary screen, cell-based, PC12, CRE-LacZ reporter, forskolin-stimulated (AID 1146); conditions: luminescence, 4.5 h, higher = more signal, called active from +8 up or from −8 down;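 further: PC12 cells with 6xCRE LacZ reporter stimulated by forskolin 10 µM; beta-galactosidase reporter signal reflecting CREB driven transcription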
[15] = target: Streptavidin (Streptomyces avidinii) (UniProt P22629); assay: streptavidin binders on small-molecule microarray, primary screen, artefact control for SMM compound annotation, biophysical, 635/667 nm fluorescence (AID 1147); conditions: streptavidin binding, higher = more signal;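 further: signal reflects streptavidin binding to arrayed compounds as a control protein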
Sequence of Streptavidin (Streptomyces avidinii) (P22629 whole entry, looked up): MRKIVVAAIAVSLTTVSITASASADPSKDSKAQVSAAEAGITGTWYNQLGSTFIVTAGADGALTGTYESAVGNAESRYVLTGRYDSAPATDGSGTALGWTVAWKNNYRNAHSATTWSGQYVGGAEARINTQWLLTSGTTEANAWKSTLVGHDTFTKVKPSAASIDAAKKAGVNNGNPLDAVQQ

[16] = small-molecule binders of probe aInhba, primary screen, biochemical, small-molecule microarray, 635/667 nm fluorescence (AID 1148); conditions: higher = more signal;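 further: score merges 667nm spot fluorescence with signal-to-noise for antibody binding to printed compounds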
Torsin-1A (Homo sapiens) [17] = target: Torsin-1A (Homo sapiens) (UniProt O14656); assay: torsin A binders from cell lysate, primary screen, small-molecule microarray, wild-type, 635/667 nm (AID 1149); conditions: COS7 hTOR1A-WT lysate, 635 nm fluorescence, higher = more signal
Sequence of Torsin-1A (Homo sapiens) (O14656 whole entry, looked up): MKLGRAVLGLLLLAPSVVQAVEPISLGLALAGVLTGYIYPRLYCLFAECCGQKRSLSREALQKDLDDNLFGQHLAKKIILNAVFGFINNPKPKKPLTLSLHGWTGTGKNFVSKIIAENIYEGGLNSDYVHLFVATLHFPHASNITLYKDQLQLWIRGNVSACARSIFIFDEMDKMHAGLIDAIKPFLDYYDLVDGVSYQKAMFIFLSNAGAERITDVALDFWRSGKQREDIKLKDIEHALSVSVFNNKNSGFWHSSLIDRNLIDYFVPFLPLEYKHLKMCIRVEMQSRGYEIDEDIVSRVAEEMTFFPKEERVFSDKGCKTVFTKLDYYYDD

Torsin-1A (Homo sapiens) [18] = target: Torsin-1A (Homo sapiens) (UniProt O14656); assay: small-molecule binders of mutant TOR1A in lysate, primary screen, cell lysate, small-molecule microarray, COS7 lysate, 635/667 nm fluorescence (AID 1150); conditions: COS7 hTOR1A mutant lysate, 635 nm fluorescence, higher = more signal;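 further: score pools 667 nm emission and signal to noise measuring lysate protein binding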
[19] = system: Sonic hedgehog protein (Shh); assay: small-molecule binders of Shh protein, primary screen, biochemical, small-molecule microarray, 635/667 nm fluorescence (AID 1151); conditions: small-molecule microarray binding, 635 nm fluorescence; higher = more signal;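 further: Shh protein binding to compounds spotted on small-molecule microarray slides; score combines spot fluorescence intensity with signal-to-noise across triplicate slides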

SMILES | composite z-score [1] | composite z-score [2] | composite z-score [3] | composite z-score [4] | composite z-score [5] | composite z-score [6] | z-score [7] | composite z-score (Lefty1) | composite z-score [8] | z-score [9] | composite z-score [10] | z-score [11] | z-score [12] | z-score [13] | z-score [14] | composite z-score [15] | composite z-score [16] | composite z-score (Torsin-1A (Homo sapiens) [17]) | composite z-score (Torsin-1A (Homo sapiens) [18]) | composite z-score [19]
COC(=O)C(CC#Cc1ccc2c(c1)[C@]1(C(=O)N2)[C@H](C(=O)N2CCN(c3ncccn3)CC2)[C@H]2C(=O)O[C@H](c3ccccc3)[C@H](c3ccccc3)N2[C@@H]1c1ccc(O)cc1)C(=O)OC | 1.19 | 1.25 | 0.904 | 0.951 | 1.43 | 1.57 | -0.877 | 1.03 | 1.36 | -0.178 (inactive) | 0.923 | -3.7 (inactive) | -0.58 (inactive) | -0.0515 (inactive) | 0.0989 (inactive) | 2.27 | 1.39 | 0.662 | 1.12 | 1.04
COc1ccc(C#Cc2ccc3c(c2)[C@]2(C(=O)N3)[C@H](c3ccccc3OCCO)N3[C@H](c4ccccc4)[C@H](c4ccccc4)OC(=O)[C@H]3[C@@H]2C(=O)NC[C@H](O)c2ccccc2)cc1 | 1.05 | 1.14 | 1.31 | 0.848 | 1.27 | 1.62 | -1.25 | 1.06 | 0.319 | 0.412 (inactive) | 0.537 | -5.57 (inactive) | -0.627 (inactive) | 0.0921 (inactive) | -0.54 (inactive) | 0.448 | -0.0259 | 0.138 | 0.701 | 1.72
C[C@@]1([C@@H](NS(=O)(=O)c2cccc3cccnc23)c2ccc(-c3ccccc3)cc2)C[C@H]1C1CCCCC1 | 0.431 | 1.18 | 1.14 | -0.744 | 0.247 | -0.506 | 0.00915 | -0.959 | 0.655 | 1.29 (inactive) | 0.17 | -2.15 (inactive) | 0.33 (inactive) | 0.583 (inactive) | -0.152 (inactive) | 1.15 | 0.417 | -0.293 | 0.0327 | -0.517
C=CCNC(=O)[C@H]1[C@@H]2C(=O)O[C@@H](c3ccccc3)[C@@H](c3ccccc3)N2[C@@H](c2ccc(OCCO)cc2)[C@]12C(=O)N(C(=O)OCCOC)c1ccc(C#CCC(C(=O)OC)C(=O)OC)cc12 | 0.302 | 1.2 | 0.227 | 0.94 | 1.27 | 0.252 | -0.933 | 1.27 | 1.26 | -0.515 (inactive) | 1.12 | -1.17 (inactive) | 0.0229 (inactive) | 0.0614 (inactive) | -0.228 (inactive) | 1.26 | 0.389 | 0.77 | 0.944 | 1.96
CCc1cccc(NC(=O)O[C@H]2[C@H](OC(=O)Nc3ccccc3-c3ccccc3)[C@H](OC(=O)Nc3ccccc3-c3ccccc3)[C@@H](OC)O[C@@H]2CO)c1 | 0.979 | 1.21 | 0.775 | 1.01 | 1.36 | 0.598 | -1.35 | 1.21 | 0.834 | 1.09 (inactive) | 0.947 | -5.67 (inactive) | -1.82 (inactive) | -0.506 (inactive) | -0.238 (inactive) | 0.284 | 0.0345 | 0.762 | 0.875 | 2.18
COc1ccc(C(=O)Nc2ccc(CN3C(=O)[C@@]4(O[C@@H](CC(=O)N(CCO)Cc5ccccc5)[C@H]([Si](C)(C)c5ccc(OC)cc5)[C@H]4C)c4ccccc43)cc2)cc1 | 0.757 | 0.066 | 0.385 | 0.0715 | 0.35 | 0.936 | -0.266 | 1.11 | 1.1 | 0.594 (inactive) | 0.353 | -5.7 (inactive) | -0.376 (inactive) | -0.533 (inactive) | -0.0361 (inactive) | 0.675 | -0.179 | 0.438 | -0.0394 | 1.59
CC(C)(C)OC(=O)N1[C@@H](C=C(Br)Br)COC1(C)C | 0.286 | 0.974 | -0.0276 | 0.592 | 0.652 | 0.65 | 0.206 | 0.519 | -0.0422 | -1.04 (inactive) | -0.0677 | -2.04 (inactive) | 0.278 (inactive) | -0.104 (inactive) | 0.0695 (inactive) | 0.29 | -0.15 | 0.396 | 0.656 | 0.938
C=C(COC)C(=O)CC[C@H](OC(C)=O)c1ccccc1OCCO | 0.342 | -0.538 | 0.253 | -0.674 | 1.26 | 1.73 | 0.0429 | 1.13 | -0.368 | -1.61 (inactive) | 0.0375 | -4.1 (inactive) | -0.0151 (inactive) | 6.35 (inactive) | 4.62 (inactive) | -0.955 | 0.858 | 2.34 | 0.851 | 1.8
C=CCC(OC(C)=O)[C@@H]1[C@@H](N(Cc2ccc(-c3ccccc3)cc2)C(=O)Cc2ccc(OC)cc2)c2cc(OCCCO)ccc2N1C(=O)Cc1ccc(OC)cc1 (stereo not given in full) | 0.271 | 0.0716 | 1.78 | 0.513 | 0.7 | 0.0471 | 0.462 | 0.161 | 0.365 | 0.355 (inactive) | 0.0361 | -1.79 (inactive) | 1.04 (inactive) | 0.642 (inactive) | 0.482 (inactive) | 0.222 | 0.169 | 0.172 | 0.212 | 0.363
CC[C@@H](O[Si](C#C[Si](C(C)C)(C(C)C)C(C)C)(C(C)C)C(C)C)c1cn(Cc2cccc(Cl)c2)nn1 | 0.448 | 0.79 | 0.357 | 0.377 | 0.371 | 0.46 | -0.153 | 0.809 | 0.23 | 0.433 (inactive) | 0.159 | 0.139 (inactive) | -0.14 (inactive) | -0.272 (inactive) | -0.168 (inactive) | 0.424 | -0.124 | 0.188 | 0.227 | 0.546
